This is an account of results in the supplement of paper PMC10849652.

Of roughly 8,800 targets only a part is listed; those with a hit were picked by preference. About 0.5% of all pairs of compound and target were hits. Values without a mark were called inactive.

Holding throughout (assay): log2 fold change, soluble protein after heating vs DMSO (PISA); higher = thermal stabilisation; K562 lysate, 10 uM; active = over 0.2 and 3.5 SD of the protein, either way, in both replicates (recomputed)
Compound in one assay: CS(=O)(=O)CCNCc1ccc(-c2ccc3ncnc(Nc4ccc(OCc5cccc(F)c5)c(Cl)c4)c3c2)o1 [lapatinib]
The essentials:
(§1)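 Log-two fold change in thermal stability relative to solvent controls is reported from duplicates. For each sample, crude K562 extract from dounce-homogenised pellets in PBS pH 7.4 with 1 mM MgCl2, at 1 mg/mL protein, was treated with 10 μM compound for 30 min. Aliquots heated for 3 min across 48°C-58°C were pooled, brought to 0.5% NP-40 at 4°C and cleared at 21,000xg for 90 min. The supernatant was quantified by TMTpro 16plex LC-MS/MS with channel sums equalised.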

Compound in assay [1]: C[C@H](C1=CC=C(C=C1)C(=O)NC2=C3C=CNC3=NC=C2)N
The procedure, abridged: as §1

Compound in a further assay: C[C@H](Nc1ncnc2nc[nH]c12)c1cc2cccc(Cl)c2c(=O)n1-c1ccccc1 [duvelisib]
The procedure, abridged:
as §1

Compound in a further assay: Cc1cc(Nc2cc(CN3CCOCC3)c3nc(C)c(Cc4ccc(Cl)cc4F)n3n2)n[nH]1 [gandotinib]
The procedure, abridged:
as §1

Compound in the next assay: Cc1cc(Nc2cc(N3CCN(C)CC3)nc(Sc3ccc(NC(=O)C4CC4)cc3)n2)n[nH]1 [tozasertib]
The procedure, abridged: as §1

Compound in assay [2]: Cc1cccc(CC(=O)N2CCc3c2ccc(-c2cn(C)c4ncnc(N)c24)c3F)n1
The procedure, abridged: as §1

Compound in a further assay: Cc1cn(-c2cc(NC(=O)c3ccc(C)c(Nc4nccc(-c5cccnc5)n4)c3)cc(C(F)(F)F)c2)cn1 [nilotinib]
The procedure, abridged:
as §1

Compound in assay [3]: Cc1nc(Nc2n[nH]c3c2CN(C(=O)N[C@H](CN(C)C)c2ccccc2)C3(C)C)c2sccc2n1
The essentials: as §1

Compound in a further assay: Cc1nc(Nc2ncc(C(=O)Nc3c(C)cccc3Cl)s2)cc(N2CCN(CCO)CC2)n1 [dasatinib]
The essentials: as §1

Compound in assay [4]: Cc1ncc(-c2ccnc(Nc3ccc(S(C)(=O)=O)cc3)n2)n1C(C)C
The procedure, abridged: as §1

Compound in assay [5]: Cn1cc(-c2ccc3c(c2)CCN3C(=O)Cc2cccc(C(F)(F)F)c2)c2c(N)ncnc21
The procedure, abridged: as §1

Compound in a further assay: Cn1cncc1[C@@](N)(c1ccc(Cl)cc1)c1ccc2c(c1)c(-c1cccc(Cl)c1)cc(=O)n2C [tipifarnib]
The procedure, abridged:
as §1

Compound in assay [6]: NC(=O)c1cnc(N[C@@H]2CCCC[C@@H]2N)nc1Nc1cccc(-n2nccn2)c1
The essentials:
as §1

Compound in assay [7]: NC1(c2ccc(-c3nc4ccn5c(=O)[nH]nc5c4cc3-c3ccccc3)cc2)CCC1
The procedure, abridged:
as §1

Compound in the next assay: C[C@@H](Oc1cc(-c2cnn(C3CCNCC3)c2)cnc1N)c1c(Cl)ccc(F)c1Cl [crizotinib]
The procedure, abridged:
as §1

Compound in another assay: Cc1ccc(-n2nc(C(C)(C)C)cc2NC(=O)Nc2ccc(OCCN3CCOCC3)c3ccccc23)cc1 [doramapimod]
The procedure, abridged:
as §1

Compound in the next assay: Cn1cc(CNCC2CCN(c3ncc(C(=O)NO)cn3)CC2)c2ccccc21 [quisinostat]
The procedure, abridged:
as §1

Compound in assay [8]: NC(=O)Nc1cc(-c2cccc(F)c2)sc1C(=O)N[C@H]1CCCNC1
The essentials: as §1

Compound in the next assay: CS(=O)(=O)N1CCN(Cc2cc3nc(-c4cccc5[nH]ncc45)nc(N4CCOCC4)c3s2)CC1 [pictilisib]
The procedure, abridged: as §1

Compound in another assay: Cc1ccc(NC(=O)c2ccc(CN3CC[C@H](N(C)C)C3)c(C(F)(F)F)c2)cc1Nc1nccc(-c2cncnc2)n1 [bafetinib]
The essentials: as §1

Chain of UniProt O75382 (O75382 whole entry, looked up): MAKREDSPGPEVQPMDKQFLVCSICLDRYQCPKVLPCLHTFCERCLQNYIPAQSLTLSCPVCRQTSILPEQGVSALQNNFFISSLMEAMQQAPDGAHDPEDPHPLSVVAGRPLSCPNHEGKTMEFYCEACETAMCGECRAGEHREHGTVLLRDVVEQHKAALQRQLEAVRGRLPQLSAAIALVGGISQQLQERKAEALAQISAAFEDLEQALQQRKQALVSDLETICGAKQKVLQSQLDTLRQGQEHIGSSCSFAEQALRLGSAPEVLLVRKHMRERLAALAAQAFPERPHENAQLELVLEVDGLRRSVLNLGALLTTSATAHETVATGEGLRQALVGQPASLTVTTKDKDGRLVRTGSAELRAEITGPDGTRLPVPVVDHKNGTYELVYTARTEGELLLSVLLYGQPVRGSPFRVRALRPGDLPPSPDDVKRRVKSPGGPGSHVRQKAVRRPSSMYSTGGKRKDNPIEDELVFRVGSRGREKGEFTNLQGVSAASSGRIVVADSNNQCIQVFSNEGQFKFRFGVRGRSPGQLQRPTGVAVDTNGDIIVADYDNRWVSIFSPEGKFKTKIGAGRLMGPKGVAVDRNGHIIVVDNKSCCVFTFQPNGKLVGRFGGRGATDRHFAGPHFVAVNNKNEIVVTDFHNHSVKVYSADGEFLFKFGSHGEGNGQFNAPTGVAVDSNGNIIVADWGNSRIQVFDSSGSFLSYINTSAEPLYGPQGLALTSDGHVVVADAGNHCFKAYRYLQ
Chain of UniProt Q9BRN9 (Q9BRN9 whole entry, looked up): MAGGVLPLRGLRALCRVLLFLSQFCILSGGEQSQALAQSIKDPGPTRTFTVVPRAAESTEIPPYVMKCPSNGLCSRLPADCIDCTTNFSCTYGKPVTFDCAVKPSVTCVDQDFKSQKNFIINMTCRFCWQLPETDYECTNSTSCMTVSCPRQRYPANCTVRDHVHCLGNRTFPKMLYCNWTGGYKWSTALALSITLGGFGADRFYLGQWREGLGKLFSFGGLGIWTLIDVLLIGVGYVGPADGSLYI
Chain of UniProt Q86UE8 (Q86UE8 whole entry, looked up): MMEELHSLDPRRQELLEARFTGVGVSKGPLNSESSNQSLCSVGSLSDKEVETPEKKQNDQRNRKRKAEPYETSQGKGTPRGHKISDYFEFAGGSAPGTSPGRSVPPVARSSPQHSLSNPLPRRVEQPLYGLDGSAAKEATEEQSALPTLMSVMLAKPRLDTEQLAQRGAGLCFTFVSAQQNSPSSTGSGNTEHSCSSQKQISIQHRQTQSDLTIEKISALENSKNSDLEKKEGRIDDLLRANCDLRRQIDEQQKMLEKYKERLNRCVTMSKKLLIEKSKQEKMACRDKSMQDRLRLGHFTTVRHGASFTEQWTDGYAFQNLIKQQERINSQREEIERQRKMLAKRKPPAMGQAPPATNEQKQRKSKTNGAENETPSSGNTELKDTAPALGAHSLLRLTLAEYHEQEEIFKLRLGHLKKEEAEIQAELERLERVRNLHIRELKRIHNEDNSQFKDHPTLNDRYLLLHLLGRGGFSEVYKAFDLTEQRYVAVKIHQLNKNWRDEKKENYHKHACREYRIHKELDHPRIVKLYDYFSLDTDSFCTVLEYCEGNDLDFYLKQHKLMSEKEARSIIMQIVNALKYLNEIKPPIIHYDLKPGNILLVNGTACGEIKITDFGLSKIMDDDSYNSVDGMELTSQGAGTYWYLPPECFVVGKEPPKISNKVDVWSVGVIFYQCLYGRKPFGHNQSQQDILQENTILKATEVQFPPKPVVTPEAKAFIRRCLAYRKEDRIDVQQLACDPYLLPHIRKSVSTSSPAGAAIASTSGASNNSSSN
Chain of UniProt Q24JP5 (Q24JP5 whole entry, looked up): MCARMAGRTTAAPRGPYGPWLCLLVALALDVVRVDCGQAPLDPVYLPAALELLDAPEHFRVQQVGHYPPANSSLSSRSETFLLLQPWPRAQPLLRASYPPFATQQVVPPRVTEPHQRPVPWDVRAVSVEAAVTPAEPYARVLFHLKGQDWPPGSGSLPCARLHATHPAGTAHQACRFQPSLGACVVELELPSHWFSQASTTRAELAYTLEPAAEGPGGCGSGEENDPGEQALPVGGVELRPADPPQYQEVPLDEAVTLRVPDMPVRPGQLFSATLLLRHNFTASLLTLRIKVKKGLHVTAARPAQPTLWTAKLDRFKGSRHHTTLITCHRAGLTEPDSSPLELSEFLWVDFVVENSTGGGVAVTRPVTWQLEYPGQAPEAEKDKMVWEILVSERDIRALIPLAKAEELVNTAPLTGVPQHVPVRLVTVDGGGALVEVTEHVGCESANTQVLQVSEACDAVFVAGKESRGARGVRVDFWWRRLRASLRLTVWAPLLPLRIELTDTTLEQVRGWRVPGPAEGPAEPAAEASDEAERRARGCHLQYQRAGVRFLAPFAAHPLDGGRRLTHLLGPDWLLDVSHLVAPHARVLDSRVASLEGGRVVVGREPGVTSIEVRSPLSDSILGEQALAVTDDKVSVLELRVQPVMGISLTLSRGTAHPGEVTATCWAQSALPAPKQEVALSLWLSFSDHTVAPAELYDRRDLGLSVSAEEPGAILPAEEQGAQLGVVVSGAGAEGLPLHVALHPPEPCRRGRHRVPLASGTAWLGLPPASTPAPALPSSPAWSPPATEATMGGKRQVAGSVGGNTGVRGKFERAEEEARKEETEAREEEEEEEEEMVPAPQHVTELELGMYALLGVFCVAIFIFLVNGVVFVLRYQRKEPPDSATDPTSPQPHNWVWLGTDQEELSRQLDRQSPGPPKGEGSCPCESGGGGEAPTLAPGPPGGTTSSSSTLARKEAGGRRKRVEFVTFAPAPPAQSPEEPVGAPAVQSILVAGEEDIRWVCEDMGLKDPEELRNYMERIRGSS
Chain of UniProt Q9H3M7 (Q9H3M7 whole entry, looked up): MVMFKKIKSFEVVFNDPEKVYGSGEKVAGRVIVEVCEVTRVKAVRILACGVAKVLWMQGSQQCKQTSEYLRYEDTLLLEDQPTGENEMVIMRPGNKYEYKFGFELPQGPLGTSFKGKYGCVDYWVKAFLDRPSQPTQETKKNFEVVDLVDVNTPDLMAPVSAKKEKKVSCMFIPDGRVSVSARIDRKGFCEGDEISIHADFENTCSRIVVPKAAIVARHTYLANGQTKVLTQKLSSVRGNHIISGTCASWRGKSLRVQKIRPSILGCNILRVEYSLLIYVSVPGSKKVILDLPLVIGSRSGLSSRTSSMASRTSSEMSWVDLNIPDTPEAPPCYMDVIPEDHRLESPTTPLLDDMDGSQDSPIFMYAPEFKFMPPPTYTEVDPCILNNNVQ
Chain of UniProt O60637 (O60637 whole entry, looked up): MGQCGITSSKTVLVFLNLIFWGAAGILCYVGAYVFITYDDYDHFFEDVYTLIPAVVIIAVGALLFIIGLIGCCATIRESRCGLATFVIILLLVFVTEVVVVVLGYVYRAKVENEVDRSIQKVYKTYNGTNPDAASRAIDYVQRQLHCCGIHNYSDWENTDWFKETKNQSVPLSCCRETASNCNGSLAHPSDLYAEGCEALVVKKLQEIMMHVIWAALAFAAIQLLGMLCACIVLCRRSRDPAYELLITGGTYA
Chain of UniProt Q9BZL1 (Q9BZL1 whole entry, looked up): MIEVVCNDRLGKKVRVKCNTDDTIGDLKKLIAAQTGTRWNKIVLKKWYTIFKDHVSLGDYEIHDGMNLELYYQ
Chain of UniProt P42680 (P42680 whole entry, looked up): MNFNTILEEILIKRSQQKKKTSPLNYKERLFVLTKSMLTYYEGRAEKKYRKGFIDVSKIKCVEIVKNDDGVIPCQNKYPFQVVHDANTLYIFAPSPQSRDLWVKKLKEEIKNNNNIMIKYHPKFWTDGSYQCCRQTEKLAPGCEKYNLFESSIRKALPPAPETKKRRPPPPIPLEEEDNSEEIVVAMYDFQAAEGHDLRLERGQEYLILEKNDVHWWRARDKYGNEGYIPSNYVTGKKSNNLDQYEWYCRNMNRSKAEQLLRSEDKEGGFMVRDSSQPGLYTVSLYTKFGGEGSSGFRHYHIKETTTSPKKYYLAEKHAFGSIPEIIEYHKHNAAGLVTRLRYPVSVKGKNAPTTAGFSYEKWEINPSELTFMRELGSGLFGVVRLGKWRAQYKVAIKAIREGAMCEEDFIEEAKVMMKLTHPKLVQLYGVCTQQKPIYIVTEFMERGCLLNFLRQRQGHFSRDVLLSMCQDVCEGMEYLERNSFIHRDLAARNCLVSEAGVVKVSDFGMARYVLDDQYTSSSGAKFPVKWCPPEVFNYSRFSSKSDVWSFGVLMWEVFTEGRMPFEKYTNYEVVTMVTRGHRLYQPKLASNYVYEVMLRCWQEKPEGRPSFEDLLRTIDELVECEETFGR
Chain of UniProt P15923 (P15923 whole entry, looked up): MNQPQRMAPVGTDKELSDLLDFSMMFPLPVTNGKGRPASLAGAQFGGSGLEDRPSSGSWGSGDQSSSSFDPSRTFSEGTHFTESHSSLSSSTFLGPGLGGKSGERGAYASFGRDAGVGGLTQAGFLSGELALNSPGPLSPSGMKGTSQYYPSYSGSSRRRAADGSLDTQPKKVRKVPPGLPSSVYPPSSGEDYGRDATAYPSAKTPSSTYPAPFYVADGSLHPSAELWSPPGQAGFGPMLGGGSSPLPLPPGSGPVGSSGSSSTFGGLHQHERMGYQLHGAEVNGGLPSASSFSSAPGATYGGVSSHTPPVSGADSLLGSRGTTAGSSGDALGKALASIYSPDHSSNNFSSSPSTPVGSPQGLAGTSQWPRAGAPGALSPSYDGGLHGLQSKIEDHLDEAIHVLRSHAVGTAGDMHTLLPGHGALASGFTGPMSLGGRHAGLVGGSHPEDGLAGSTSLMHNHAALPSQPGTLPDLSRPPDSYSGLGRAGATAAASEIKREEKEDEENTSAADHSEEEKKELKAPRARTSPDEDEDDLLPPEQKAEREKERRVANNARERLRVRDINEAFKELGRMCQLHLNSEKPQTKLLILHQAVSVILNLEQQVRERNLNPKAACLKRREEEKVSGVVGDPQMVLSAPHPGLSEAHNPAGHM

In the case of TSPAN3 (UniProt O60637), the log2 fold change with lapatinib is -0.013; in [1], 0.513 (active); in the assay with duvelisib, -0.058; in the assay with gandotinib, -0.163; with tozasertib, -0.01; in [2], -0.342. Further, the log2 fold change was 0.004 with nilotinib; -0.003 in [3]; 0.118 in the assay with dasatinib; -0.199 in assay [4]; 0.033 in [5]; -0.032 with tipifarnib. The log2 fold change in assay [6] was -0.098; in assay [7], 0.015.
Turning to TMEM132A isoform 2 (UniProt Q24JP5), the log2 fold change with lapatinib is -0.172; in the assay with crizotinib, -0.237; in assay [1], -0.084; with gandotinib, 0.077; with tozasertib it was 0.042; in the assay with doramapimod, -0.163. For the same target, the log2 fold change in [2] is 0.002; with quisinostat it was -0.022; in assay [8] it was 0.087; in [6] it was 0.724; in [7], -0.014.
Regarding TM2D3 (UniProt Q9BRN9), the log2 fold change with pictilisib was 0.069; in assay [1] it was -0.836 (active); with gandotinib it was 0.329; in the assay with tozasertib, -0.075; with bafetinib, 0.048; in assay [2] it was 0.348. Further, in [7], the log2 fold change is -0.09.
In the case of UCP2 (UniProt P55851), the log2 fold change with crizotinib was -0.441 (active); in the assay with doramapimod, -0.141; with nilotinib, 0.144; in [3] it was -0.186; in [4], -0.137; with quisinostat, -0.022. In addition, the results for the log2 fold change (with tipifarnib; in [8]) were 0.142 and 0.059, respectively.
For the target TXNIP (UniProt Q9H3M7), the log2 fold change in the assay with pictilisib was 0.029; with crizotinib, -0.045; in [1], 0.143; with duvelisib it was 0; in the assay with gandotinib, -0.089; with tozasertib it was -0.015. Further, the log2 fold change with doramapimod is 0.019; with bafetinib it was -0.042; in assay [2] it was -0.037; with nilotinib, 0.091; in assay [3], 0.038; in the assay with dasatinib, -0.023. Further, the log2 fold change is -0.026 in [4]; 0.012 in assay [5]; -0.077 with quisinostat; -0.022 with tipifarnib; 0.029 in [8]; 0.005 in [7].
On to TTLL12 (UniProt V9GY16), for which the log2 fold change with pictilisib was 0.058; in the assay with crizotinib it was 0.072; in assay [1], -0.169; with gandotinib, 0.188; with tozasertib, -0.087; with doramapimod, -0.029. The log2 fold change with bafetinib is -0.187; in assay [2], 0.263; with quisinostat, -0.436; in assay [8], -0.021; in [7], 0.039.
In the case of TLE3 (UniProt H0YL70), the log2 fold change with duvelisib was 0.037; in the assay with dasatinib, 0.077; in [5] it was 0.05.
TUBA4A (UniProt C9JQ00): the log2 fold change is -0.2 with pictilisib; -0.094 in assay [1]; -0.142 with gandotinib; -0.368 with bafetinib; 0.228 in assay [2].
TFPI isoform 2 (UniProt P10646): the log2 fold change with crizotinib was 0.045; with doramapimod, -0.121; with quisinostat it was -0.087; in [8], 0.082.
Consider UBAP2 (UniProt Q5JV08), for which the log2 fold change with nilotinib is -0.211; in assay [3] it was 0.172; in [4], 0.104; with tipifarnib, 0.133.
For TEC (UniProt P42680), the log2 fold change with lapatinib was 0.007; with tozasertib it was -0.198; with nilotinib, -0.047; in assay [3] it was 0.099; in [4] it was 0.019; with tipifarnib, 0.116. Moreover, in assay [6], the log2 fold change is -0.039.
For the target TPM3 isoform 3 (UniProt P06753), the log2 fold change in the assay with lapatinib is -0.009; with crizotinib it was 0.095; in assay [1], -0.411 (active); with duvelisib, 0.011; with gandotinib it was 0.176; in the assay with tozasertib it was 0.143. Further, the log2 fold change was 0.027 with doramapimod; 0.202 in assay [2]; 0.05 with dasatinib; 0.106 in [5]; 0.112 with quisinostat; -0.09 in assay [8]. Further, the figures for the log2 fold change in assay [6] and in [7] were 0.001 and -0.035, respectively.
In the case of TLK2 isoform 3 (UniProt Q86UE8), the results for the log2 fold change (in assay [1]; in the assay with gandotinib; in assay [2]) were 0.012, 0.009 and -0.101, respectively.
In the case of UBL5 (UniProt Q9BZL1), the log2 fold change in the assay with pictilisib was -0.036; with crizotinib, 0.072; in [1], -0.194; with duvelisib, -0.042; in the assay with gandotinib it was 0.042; with tozasertib, 0.138. Moreover, the log2 fold change with doramapimod is 0.013; with bafetinib it was -0.034; in assay [2], 0.104; in the assay with nilotinib it was 0.028; in assay [3], 0.154; with dasatinib, 0.036. In addition, the log2 fold change is 0.018 in assay [4]; 0.027 in assay [5]; 0.341 (active) with quisinostat; 0.031 in the assay with tipifarnib; -0.149 in assay [8]; -0.013 in assay [7].
For the target TXNRD2 isoform 3 (UniProt Q9NNW7), in assay [7], the log2 fold change is -0.228.
Consider TRIM3 (UniProt O75382), for which the log2 fold change with lapatinib was 0.009; with tozasertib, -0.056; in assay [6], 0.623; in assay [7] it was 0.146.
On to TCF3 isoform 2 (UniProt P15923), for which the log2 fold change with crizotinib is -0.048; with doramapimod, 0.092; with quisinostat it was -0.05; in assay [8] it was -0.005; in assay [7], -0.068.
